Outcome and AC50 data for eight compounds are collected here from PubChem BioAssay (EPA / NIEHS).

Read-out in experiment [1]: Thyroid Hormone Responsive (THRSP), THRSP (gene 7069)
Description: LTEA_HepaRG_THRSP: Life Technologies and Expression Analysis (LTEA) Assay for Thyroid Hormone Responsive (THRSP) using HepaRG (AID 2283536; active = hit-call score of the fitted dose curve at least 0.9, where 1 is the maximum; inactive = score below 0.9). Particulars: mRNA level, 48 h; actives raise or lower the signal. The essentials:
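Differentiated HepaRG cells treated 48 h in serum-free induction medium with 8 half-log concentrations up to 100 uM (0.5% DMSO), duplicates. THRSP mRNA by TaqMan qRT-PCR normalised to ACTB, GAPDH, POLR2A; bidirectional fit versus DMSO.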

Read-out in experiment [2]: Cellular tumor antigen p53 (Homo sapiens) (UniProt P04637)
Description: LTEA_HepaRG_TP53: Life Technologies and Expression Analysis (LTEA) Assay for Tumor Protein P53 (TP53) using HepaRG (AID 2283537; active = hit-call score of the fitted dose curve at least 0.9, where 1 is the maximum; inactive = score below 0.9). The note with it: mRNA level, 48 h; actives raise or lower the signal. In outline: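 Read-out is TP53 transcript level by microfluidic qRT-PCR, normalised to three housekeeping genes and fitted bidirectionally against DMSO. Human HepaRG cells received compounds for 48 h, highest concentration 100 uM.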

Read-out in experiment [3]: UDP glucuronosyltransferase (UGT1A1), UGT1A1 (gene 54658)
The experiment can be described thus: LTEA_HepaRG_UGT1A1: Life Technologies and Expression Analysis (LTEA) Assay for UDP glucuronosyltransferase (UGT1A1) using HepaRG (AID 2283538; active = hit-call score of the fitted dose curve at least 0.9, where 1 is the maximum; inactive = score below 0.9). Particulars: mRNA level, 48 h; actives raise or lower the signal. The essentials: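 Human liver HepaRG cultures receive test chemical for 48 h, up to 100 uM in 0.5% DMSO, with phenobarbital induction controls. UGT1A1 mRNA is measured by qRT-PCR and normalized to ACTB, GAPDH and POLR2A.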

Read-out in experiment [4]: UDP glucuronosyltransferase (UGT1A6), UGT1A6 (gene 54578)
Description: LTEA_HepaRG_UGT1A6: Life Technologies and Expression Analysis (LTEA) Assay for UDP glucuronosyltransferase (UGT1A6) using HepaRG (AID 2283539; active = hit-call score of the fitted dose curve at least 0.9, where 1 is the maximum; inactive = score below 0.9). The note with it: mRNA level, 48 h; actives raise or lower the signal. In outline:
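qRT-PCR readout of UGT1A6 mRNA (normalized to ACTB/GAPDH/POLR2A) in differentiated HepaRG cells after 48 h chemical exposure; 8 concentrations, top 100 uM, half-log steps, 0.5% DMSO. Bidirectional curve fit relative to DMSO baseline.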

Read-out in experiment [5]: X-box binding protein 1 (XBP1), XBP1 (gene 7494)
Description: LTEA_HepaRG_XBP1: Life Technologies and Expression Analysis (LTEA) Assay for X-box binding protein 1 (XBP1) using HepaRG (AID 2283540; active = hit-call score of the fitted dose curve at least 0.9, where 1 is the maximum; inactive = score below 0.9). Particulars: mRNA level, 48 h; actives raise or lower the signal. In outline:
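HepaRG, 48 h exposure, 8-pt half-log CRC top 100 uM, 0.5% DMSO vehicle, duplicates. Readout: TaqMan qRT-PCR of XBP1 mRNA, housekeeping-normalised (ACTB/GAPDH/POLR2A); bidirectional fit vs DMSO baseline.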

Experiment [6] is described as follows: LTEA_HepaRG_LDH_cytotoxicity: Cytotoxicity Assessment in the Life Technologies and Expression Analysis (LTEA) Assay (AID 2283563).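 For AC50: LDH activity released into spent culture medium as a marker of cell death.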 In outline:
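HepaRG (human liver line), 48 h exposure, 8-pt half-log series from 100 uM, 0.5% DMSO vehicle, duplicates. Read-out: LDH in spent medium. Positive-direction fit vs DMSO baseline.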

Experiment [7] in a line: TOX21_p53_BLA_p2_viability: Viability Assessment in the Tox21 HCT-116 p53 Agonism Beta-lactamase Assay, Phase 2 (AID 2283591).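 Note: compound exposure lasted 16 h at 37 °C; actives lower the ATP signal meaning cytotoxicity.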 In outline: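 HCT116 p53-bla cells, 4000/well, dosed after 5 h plating (217-fold dilution of DMSO stocks) and incubated 16 h at 37C. Viability taken as cellular ATP by CellTiter-Glo luminescence after 30 min RT; signal loss marks cytotoxicity.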

A short description of experiment [8]: TOX21_p53_BLA_p3_viability: Viability Assessment in the Tox21 HCT-116 p53 Agonism Beta-lactamase Assay, Phase 3 (AID 2283593).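 Note: cells exposed to compound for 16 h before reading.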 The essentials:
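HCT116 cells, 4000/well, dosed 5 h after plating by pin transfer (217-fold dilution from DMSO stock) and incubated 16 h at 37C, 5% CO2. Viability read as ATP luminescence with CellTiter-Glo after 30 min at room temperature.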

In experiment [9] the target is Cellular tumor antigen p53 (Homo sapiens) (UniProt P04637). The experiment can be described thus: TOX21_p53_BLA_p3_ratio: Tox21 HCT-116 p53 Agonism Beta-lactamase Assay, Ratio, Phase 3 (AID 2283596). The essentials:
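HCT116 p53-bla cells (4000/well) given compound in DMSO (217-fold dilution) after 5 h, incubated 16 h at 37C. CCF4-AM substrate 2 h at room temperature; 460/530 nm emission ratio, gain fitted against DMSO.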

Experiment [10] is described as follows: TOX21_p53_BLA_p4_viability: Viability Assessment in the Tox21 HCT-116 p53 Agonism Beta-lactamase Assay, Phase 4 (AID 2283597).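 Note: hits lower the luminescence signal meaning cytotoxicity.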 The essentials:
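We seeded HCT116 p53 reporter cells at 4000/well and waited 5 h. We then added compounds in DMSO at a 217-fold dilution and incubated for 16 h. Viability was read as CellTiter-Glo luminescence after 30 min at RT.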

Experiment [11] deals with Cellular tumor antigen p53 (Homo sapiens) (UniProt P04637). The experiment can be described thus: TOX21_p53_BLA_p5_ratio: Tox21 HCT-116 p53 Agonism Beta-lactamase Assay, Ratio, Phase 5 (AID 2283599). The essentials:
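HCT-116 p53-bla cells (4000/well) plated 5 h, dosed with compound (217-fold DMSO dilution) for 16 h at 37 C; CCF4-AM substrate 2 h at room temperature. Activity is the 460/530 nm emission ratio (405 nm excitation), fitted in gain-of-signal direction versus DMSO.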

For experiment [12] the target is unchanged. The experiment can be described thus: TOX21_p53_BLA_p4_ratio: Tox21 HCT-116 p53 Agonism Beta-lactamase Assay, Ratio, Phase 4 (AID 2283601). The essentials:
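HCT-116 p53 beta-lactamase reporter cells (4000/well) preincubated 5 h, then compound (217-fold dilution of DMSO stock) for 16 h at 37C. CCF4-AM substrate added 2 h at room temperature; 460/530 nm emission ratio fitted upward versus DMSO.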

A short description of experiment [13]: Tanguay_ZF_120hpf_MORT_legacy: (Legacy) Oregon State University Tanguay Lab 120 Hour Post-fertilization zebrafish Assay for Mortality (AID 2283633). The essentials: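 Brightfield scoring of embryo death (binary) at 24 and 120 hpf; static exposure 6–120 hpf, 28C, sealed and foil-covered. Pronase-dechorionated 5D wild-type larvae, single embryo per well. DMSO 0.64% v/v; trimethyltin chloride 5uM positive control.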

The nature of experiment [14]: Tanguay_ZF_120hpf_YSE_legacy: (Legacy) Oregon State University Tanguay Lab 120 Hour Post-fertilization zebrafish Assay for Yolk Sac Edema (AID 2283634).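 For AC50: actives raise the incidence of yolk sac edema above the DMSO baseline.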 In outline: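 Binary brightfield scoring of yolk sac edema at 120 hpf; DMSO baseline, gain-of-signal fitting. Dechorionated 5D larvae, one per well, static exposure 6–120 hpf, 28C, 0.64% DMSO. Dead embryos not scored.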

Experiment [15] in a line: Tanguay_ZF_120hpf_AXIS_legacy: (Legacy) Oregon State University Tanguay Lab 120 Hour Post-fertilization zebrafish Assay for Body Axis Malformation (AID 2283635). The essentials:
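Embryos: 5D wild-type, pronase-dechorionated 4 hpf; static exposure 6–120 hpf, 28C, sealed, dark, 1 embryo/well, 0.64% DMSO. 120 hpf axis malformation scored present/absent; dead embryos excluded. Analysed as gain of signal vs DMSO.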

Experiment [16] in a line: Tanguay_ZF_120hpf_SNOU_legacy: (Legacy) Oregon State University Tanguay Lab 120 Hour Post-fertilization zebrafish Assay for Snout Malformation (AID 2283637). The essentials: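 Dechorionated tropical 5D wild-type zebrafish embryos exposed statically from 6 to 120 hpf at 28C, one per well, in 0.64% DMSO. Snout malformation scored as present/absent by brightfield at 120 hpf; dead embryos not scored.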

In experiment [17] the target is Cellular tumor antigen p53 (Homo sapiens) (UniProt P04637). The experiment can be described thus: TOX21_p53_BLA_p2_ratio: Tox21 HCT-116 p53 Agonism Beta-lactamase Assay, Ratio, Phase 2 (AID 2283592). In outline: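 In this cell-based reporter format, HCT116 cells were dosed with chemicals delivered from DMSO by 217-fold dilution and incubated 16 h at 37C. Emission at 460 and 530 nm after 2 h CCF4-AM loading provided the ratio, fitted upward versus DMSO.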
Sequence of Cellular tumor antigen p53 (Homo sapiens) (P04637 whole entry, looked up): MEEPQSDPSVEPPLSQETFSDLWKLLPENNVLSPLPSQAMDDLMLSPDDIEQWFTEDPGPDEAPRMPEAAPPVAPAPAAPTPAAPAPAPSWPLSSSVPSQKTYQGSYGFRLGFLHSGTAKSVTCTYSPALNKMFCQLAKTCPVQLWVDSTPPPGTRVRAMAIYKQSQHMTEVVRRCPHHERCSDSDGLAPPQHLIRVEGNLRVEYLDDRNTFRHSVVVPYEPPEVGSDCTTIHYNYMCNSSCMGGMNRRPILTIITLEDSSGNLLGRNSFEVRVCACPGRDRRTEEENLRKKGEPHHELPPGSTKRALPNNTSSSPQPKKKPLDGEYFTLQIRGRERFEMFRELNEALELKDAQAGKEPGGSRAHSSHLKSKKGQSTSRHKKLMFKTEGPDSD

Results filed as inconclusive are left out. Calls of active or inactive are those of the source. Rule for the calls, unless noted: active = hit-call score of the fitted dose curve at least 0.9, where 1 is the maximum; inconclusive = response in the unintended direction; inactive = score below 0.9.

Consider `CC(=O)c1ccc2c(c1)[C@H](NC(=O)c1ccc(F)cc1)[C@@H](O)C(C)(C)O2`, for which the result in [1], in experiment [2], in experiment [4], in experiment [5], in experiment [6] and in experiment [7] was inactive. The call in experiment [8], in experiment [9], in experiment [10], in [11], in [12] and in experiment [13] was inactive. Besides, the result in [14], in experiment [15] and in [16] was inactive. For the same compound, the AC50 in experiment [3] was 22.6 µM (active).
Turning to `CCCC(=O)OCC`, the compound was called inactive in experiment [1], in experiment [2], in experiment [3], in [4], in experiment [5] and in experiment [6]. Further, the outcome in experiment [17], in experiment [8], in [9], in experiment [14], in [15] and in experiment [16] was inactive.
As to `CC(C)(O)c1coc(S(=O)(=O)NC(=O)Nc2c3c(cc4c2CCC4)CCC3)c1`, the result in [1], in experiment [2], in [4], in [5], in experiment [6] and in experiment [7] was inactive. Also, the outcome in experiment [17], in experiment [8], in [9], in experiment [10], in [11] and in experiment [12] was inactive. Also, the call in experiment [13], in [14], in experiment [15] and in [16] was inactive. Besides, in experiment [3], the AC50 was 21.5 µM (active).
Turning to `CCOc1cccc(-n2cc(C(=O)N3CCN(c4cc(C(=O)O)c5ccccc5c4)CC3)nc2-c2ccc(C)cc2)c1`, the AC50 was 26.3 µM (active) in experiment [1]; 91.5 µM (active) in experiment [2]; 75.9 µM (active) in [3]; 75.1 µM (active) in [4]; 88.1 µM (active) in experiment [5]; 36.3 µM (active) in [6]. Besides, the AC50 was 10.6 µM (active) in experiment [7]; 18 µM (active) in experiment [17]; 28.6 µM (active) in [8]; 41.7 µM (active) in [9]; 13.3 µM (active) in [10]; 58.1 µM (active) in [11]. Further, the AC50 in experiment [12] was 24.1 µM (active). Besides, the call in experiment [13], in experiment [14], in experiment [15] and in [16] was inactive.
For the compound `CC[C@H]1CC[C@H](NCc2cc3c(cc2OC)[C@H]2C[C@H]2C(=O)N3C)[C@H](c2ccccc2)N1`, the AC50 in experiment [1] is 29.3 µM (active); in [3], 19 µM (active); in experiment [9], 13.3 µM (active). Moreover, the outcome in experiment [2], in experiment [4], in experiment [5], in experiment [6], in [7] and in experiment [17] was inactive. In addition, the compound was called inactive in experiment [8], in experiment [12], in [13], in experiment [14], in experiment [15] and in experiment [16].
As for `Cc1ccc(N)cc1O`, in [1], the AC50 was 25.2 µM (active). Besides, the compound was classed as inactive in experiment [2], in experiment [3], in experiment [4], in experiment [5], in experiment [6] and in experiment [7]. The outcome in experiment [17], in experiment [8], in experiment [9], in experiment [10], in [11] and in [12] was inactive. Also, the outcome in [13] and in [16] was inactive.
For the compound `Cc1ccc(O)cc1`, the outcome in experiment [1], in [2], in experiment [3], in experiment [4], in experiment [5] and in experiment [6] was inactive. The result in [17], in experiment [9], in experiment [10], in [11], in experiment [12] and in experiment [14] was inactive. For the same compound, the result in experiment [15] and in experiment [16] was inactive.
In the case of `Cc1c(-c2cccnc2)c2ccccc2n1CCCCC(=O)O`, the compound was called inactive in [1], in [2], in [3], in experiment [4], in experiment [5] and in experiment [6]. For the same compound, the outcome in [17], in experiment [9], in experiment [11], in experiment [12], in experiment [13] and in experiment [15] was inactive. In addition, the AC50 in experiment [14] was 51.2 µM (active).
